PubChem BioAssay AID504725 (Broad Institute, 2011)
Measured potencies and affinities stand elsewhere. Activity calls are given as the source filed them. How the calls were made is not given here.

Target: KSHV LANA C-terminal domain (residues 932-1162) binding to LBS DNA (UniProt O40947)
Test: KSHV LANA DNA-binding disruption – biochemical, fluorescence polarization, cherry-picked samples, dose response (AID 504725)
Details: MBP-C-LANA / FAM-LBS DNA fluorescence polarization, percent change from plate compound-well median; series mostly up to 35 µM

outcome, inactive:
CCCc1cc(C(=O)Nc2ccc(C(=O)c3ccc(C)cc3)cc2)n(C)n1
Nc1ccc(-c2nc3ccc(C(=O)O)cc3s2)cc1
Cc1ccc(S(=O)(=O)/N=C/c2ccc(N(C)C)cc2)cc1
CCCCN(C(=O)CSc1nnc(-c2ccc(Cl)cc2)o1)c1c(N)n(CC(C)C)c(=O)[nH]c1=O
C=CC[C@@H](CC(=O)N(CCO)Cc1ccccc1)C(=O)NC[C@H](OC(=O)[C@@H](CC=C)CC(=O)OC(C)(C)C)c1ccccc1
Cc1ccc(-c2nnn(CC(=O)NC3CCN(Cc4ccccc4)CC3)n2)cc1
O=C1c2c(O)ccc(O)c2C(=O)c2c(NCCNCCO)ccc(NCCNCCO)c21
COc1cc(NC(=O)c2ccc(CNc3c(N4CCCC4)c(=O)c3=O)cc2)cc(OC)c1OC
CC(C)C(=O)N1CCN(c2ccccc2NC(=S)NC(=O)c2ccco2)CC1
O=C(/C=C\c1ccccc1)Oc1cccc2cccnc12
CCOc1ccc(S(=O)(=O)N(C)c2ccc(OCC(=O)NC3=NCCS3)cc2)cc1
CCOc1ccc(C(C)NC(=O)c2ccccc2OCc2c(C)noc2C)cc1OCC (stereo not drawn)
NNC(=O)C1C(O)CCC2CN3CCc4c([nH]c5ccccc45)C3CC21 (stereo not drawn)
N#CCCN(CCC#N)C(=O)C1c2ccccc2Oc2ccccc21
O=c1[nH]nc(CSCc2ccccc2Cl)[nH]1
COc1ccc(/C=C/C(=O)NC(=S)Nc2ccc(S(N)(=O)=O)cc2)cc1
CC(C)N(Cc1ccccc1)C(=O)Cn1c(=O)cnc2ccccc21
Cc1nnc2sc(-c3csc4c3CCCC4)nn12
O=[N+]([O-])c1cc(-n2cnnn2)ccc1N1CCC(Cc2ccccc2)CC1
Cc1cc(S(=O)(=O)NC2CCN(Cc3ccccc3)CC2)c(C)cc1Cl
CN(c1ccc(OCC(=O)OCC(=O)c2c(N)n(C)c(=O)n(C)c2=O)cc1)S(=O)(=O)c1ccc2ccccc2c1
COC(=O)C1=C(N)OC2=C(C(=O)CCC2)C1c1cccs1 (stereo not drawn)
COC(=O)C1CCN(C(=O)COC(=O)Cc2c[nH]c3ccccc23)CC1
O=C(OCc1ccccc1)N1C=CC2CC1c1c(Cl)cccc12 (stereo not drawn)
Nc1cc(N)nc(SCC(=O)N2CCCCC2)n1
O=C(NCCN1CCN(C(=O)c2cccs2)CC1)c1cccs1
Cc1sc2nnn(CC(=O)N3CCN(C(=O)c4ccco4)CC3)c(=O)c2c1C
COc1ccc(CCNC(=O)CCCNC(=O)Cn2cnc3sc(C)c(C)c3c2=O)cc1OC
COc1ccc(NC(=O)Cc2nnc(SCC(=O)Nc3nccs3)n2C)cc1
CN(C)CCCNC(=O)c1ccccc1Oc1ccccc1
O=C1/C(=C/c2ccco2)SC(=S)N1c1cccnc1
O=C(NC1(O)C(=O)c2ccccc2C1=O)c1c(Cl)cccc1Cl
COc1cccc(NC(=S)N2CCN(C(c3ccccc3)c3ccccc3)CC2)c1
CN1CCN(CCCNC(=O)c2cc3c(-c4ccc(Cl)cc4)nn(C)c3s2)CC1
CN(CC(=O)Nc1ccc(N2CCOCC2)cc1)C(=O)CSc1ccc(Br)cc1
Cn1c(Cl)c(C(=O)Nc2ccc(Cl)cc2)c2ccccc21
CC(C)N(C(=S)Nc1cccnc1)c1ccccc1
CCc1ccc(C2CC(c3cccc(Cl)c3)n3nc(N)nc3N2)cc1 (stereo not drawn)
